Compounds with a hit are over-represented: about 1.4% of the library has one in this group of screens.
ROCK2 blocker: inhibitors of human ROCK2 kinase, primary screen, biochemical, high-throughput, luminescence | purified ROCK2, Kinase-Glo ATP depletion luminescence | 60,000 tested, 0.35% active | Rho-associated protein kinase 2 (Homo sapiens), O75116 | inhibition, % at 6 µM;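 active = inhibition above the screen-wide mean inhibition plus 3 SD, cut at about 18% in these data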;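 note: plate controls were DMSO wells for no effect and Y-27632 control wells after no-enzyme background subtraction for full effect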
JNK3 blocker: JNK3 kinase activity inhibitors, primary screen, biochemical, human, purified enzyme. Mitogen-activated protein kinase 10 (Homo sapiens), P53779. HTS. inhibition, % at 8 µM. 60,000 tested, 0.61% active; in the data active = inhibition above about 17%;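 note: 0% = DMSO and 100% = reference inhibitor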
Her2 expr inh: inhibitors of Her2 protein expression, primary screen, SKBR-3 cells, AlphaScreen, 66K library; Receptor tyrosine-protein kinase erbB-2 (Homo sapiens), P04626; SKBR-3 HER2 protein level, 18-24 h; active compounds read low; HER2 level % of control, % at 10 µM; 65,000 tested, 0.69% active; AID 645, 2007;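 active = HER2 level under 5% of the carrier-only control; inconclusive = no clear call, values can overlap the other calls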;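 note: 100% = DMSO carrier and 0% = 500 nM PU-H71 HSP90 inhibitor; lower value means stronger loss of Her2 protein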
Target sequence (P04626 whole entry, looked up): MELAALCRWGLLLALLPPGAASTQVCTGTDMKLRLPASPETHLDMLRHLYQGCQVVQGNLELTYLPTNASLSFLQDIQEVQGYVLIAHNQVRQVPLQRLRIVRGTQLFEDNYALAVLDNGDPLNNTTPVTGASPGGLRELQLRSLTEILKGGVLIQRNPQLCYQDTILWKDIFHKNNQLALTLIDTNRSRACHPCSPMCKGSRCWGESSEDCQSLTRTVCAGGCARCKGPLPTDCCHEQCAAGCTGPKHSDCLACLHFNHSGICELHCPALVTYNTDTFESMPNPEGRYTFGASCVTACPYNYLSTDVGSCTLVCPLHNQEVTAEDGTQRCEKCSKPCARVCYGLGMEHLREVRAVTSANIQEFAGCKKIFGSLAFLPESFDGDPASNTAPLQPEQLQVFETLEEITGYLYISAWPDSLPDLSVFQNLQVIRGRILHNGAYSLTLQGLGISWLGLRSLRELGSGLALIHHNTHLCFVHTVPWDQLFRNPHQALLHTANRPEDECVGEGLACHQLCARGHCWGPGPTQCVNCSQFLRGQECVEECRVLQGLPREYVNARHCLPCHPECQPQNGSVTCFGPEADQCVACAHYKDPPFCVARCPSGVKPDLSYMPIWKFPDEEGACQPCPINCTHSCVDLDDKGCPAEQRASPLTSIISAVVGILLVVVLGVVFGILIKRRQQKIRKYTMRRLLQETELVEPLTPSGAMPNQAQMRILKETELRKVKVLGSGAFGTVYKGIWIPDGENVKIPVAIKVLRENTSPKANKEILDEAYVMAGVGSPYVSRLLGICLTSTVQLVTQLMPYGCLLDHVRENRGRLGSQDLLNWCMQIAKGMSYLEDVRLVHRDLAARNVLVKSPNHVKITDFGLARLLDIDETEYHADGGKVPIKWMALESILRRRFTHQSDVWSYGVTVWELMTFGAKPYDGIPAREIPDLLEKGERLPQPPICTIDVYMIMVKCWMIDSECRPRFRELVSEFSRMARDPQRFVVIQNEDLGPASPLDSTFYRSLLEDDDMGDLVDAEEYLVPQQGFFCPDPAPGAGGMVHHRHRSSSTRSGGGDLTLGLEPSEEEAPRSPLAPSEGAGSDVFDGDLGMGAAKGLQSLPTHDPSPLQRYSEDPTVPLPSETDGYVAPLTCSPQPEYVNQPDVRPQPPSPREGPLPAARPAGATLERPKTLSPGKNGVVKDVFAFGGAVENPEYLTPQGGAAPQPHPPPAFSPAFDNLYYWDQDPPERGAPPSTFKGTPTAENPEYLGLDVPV
PKA inh: inhibitors of human PKA kinase activity, primary screen, biochemical, ATP-depletion luminescence, Kemptide substrate; 65,000 tested, 0.1% active; PKA Kemptide phosphorylation, Kinase-Glo ATP luminescence; AID 524, 2006; inhibition, % at 6 µM;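 active = inhibition above the screen-wide mean inhibition plus 3 SD, cut at about 21% in these data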
mHtt clearance: clearance of mutant huntingtin inclusions, primary screen, imaging, HeLa Exon1htt(103Q)mCFP, confocal imaging; AID 853, 2007; aggregate imaging; zero = plate's median compound well; 47,000 tested, 0.42% active; inhibition, % at 1.5 µM;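 active = inhibition of aggregate fluorescence above about 70%, also judged a hit by eye on the cell image, limit read from the data, passing the limit was not always enough; inconclusive = no rule stated for this call; inactive = not judged a hit on image review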;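 note: cells exposed to compound for three days before fixation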
SK-BR-3 tox 24h: SK-BR-3 proliferation inhibitors, primary screen, cell-based, human, 24 h; 41,000 tested, 0.47% active; AID 847, 2007; SK-BR-3 viability, CellTiter-Glo ATP luminescence; active compounds read low; viability, % at 10 µM;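 active = viability at or below the median of all test compounds minus 3 SD, in both replicates if run twice, cut at about 45% in these data; inconclusive = duplicate replicates that disagree with each other; inactive = viability above that cutoff in every replicate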;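 note: 100% = median untreated cell wells and 0% = median positive control drug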
The depositor's hits bear a star; ? = inconclusive; . = no result given.

SMILES | ROCK2 blocker | JNK3 blocker | Her2 expr inh | PKA inh | mHtt clearance | SK-BR-3 tox 24h
Cc1ccc(CCN2CC(C(=O)NCCCN3CCOCC3)CC2=O)cc1 (configuration not stated) | -4.1 | -7.0 | 77.0 | -6.9 | . | 101.6
N#Cc1c(/N=C/c2cccs2)sc2c1CCC2 | 9.3 | -9.2 | 72.5 | 15.5 | . | 90.9
CCOC(=O)N1CCC(N2C(=O)c3ccc(C(=O)NC4CCCCCC4)cc3C2=O)CC1 | 3.7 | -0.2 | 72.6 | 2.3 | . | .
COc1ccc2c(C)cc(N3CCN(c4ccc(F)cc4)CC3)nc2c1 | . | . | . | . | 40.7 | .
COc1cccc(N(C(=O)Cn2nnc3ccccc32)C(C(=O)NCc2ccco2)c2cccnc2)c1 (configuration not stated) | 1.3 | -6.2 | 93.1 | 9.0 | . | 92.3
CCN1CCc2nc(NC(=O)Cc3ccc4c(c3)OCCO4)sc2C1 | . | . | 63.7 | -4.3 | . | 90.9
COc1ccc(CNc2cc(C)nc3ncnn23)c(OC)c1 | 0.1 | 5.9 | 82.9 | 2.2 | 54.0 | 39.6*
CCOc1ccc(-c2nc(N)ncc2Oc2cccc(OC)c2)c(O)c1 | . | . | . | . | -19.8 | .
O=C(CSc1n[nH]c(-c2ccncc2)n1)c1ccccc1 | 105.1* | -3.5 | 75.9 | 43.1* | -7.4 | 85.0
Cc1cc(O)ccc1C1(c2ccc(O)cc2C)OC(=O)c2ccccc21 | . | . | . | . | 70.3* | .
COC(=O)c1sccc1NC(=O)c1ccc(Cl)s1 | -0.2 | -0.5 | 4.0* | -1.6 | 3.4 | 98.2
COC(=O)c1sccc1NC(=O)c1ccc(OC)cc1 | 6.0 | 37.5* | 66.8 | 6.4 | 57.6 | 90.8
CC(C)Oc1ccc(/C(O)=C2/C(=O)C(=O)N(CCCN3CCOCC3)C2c2ccncc2)cc1 (configuration not stated) | -4.8 | 1.3 | 87.6 | -4.7 | . | 101.9
CCc1nnc(NC(=O)c2cccc(C(=O)Nc3nnc(CC)s3)n2)s1 | -1.0 | 3.1 | 30.2 | 0.8 | . | 42.3*
COC(=O)c1sccc1NC(=O)CN1CCN(c2ccc(F)cc2)CC1 | 4.9 | 46.5* | 116.8 | 7.2 | . | 80.7
CC(C(=O)Oc1ccc2c(c1)OCO2)N1C(=O)c2ccccc2C1=O (configuration not stated) | . | . | 103.5 | -2.5 | . | 35.5*
COc1ccc2c(=O)c3c(=O)n(Cc4ccco4)c(-c4ccc(C)cc4)nc3oc2c1 | 12.2 | 8.8 | 4.8* | 4.0 | . | 81.3
CN(C)c1ccc(-c2ccncc2)cc1 | 19.3* | -9.6 | 90.3 | 8.3 | . | .
Cc1nc2cccc(C(=O)NCc3ccccc3)c2o1 | -5.5 | 22.8* | 85.5 | -7.3 | 1.3 | 90.3
O=C(CCCCCn1c(=S)[nH]c2cc3c(cc2c1=O)OCO3)N1CCN(Cc2ccccc2)CC1 | . | . | 56.0 | 3.7 | -25.1 | .
COc1ccc(-n2c3c(cc(C(=O)Nc4ccc5c(c4)C(=O)NC5=O)c2=O)C(=O)CCC3)cc1 | -0.2 | 2.3 | 90.9 | -2.3 | . | 114.2
COC(=O)c1cc(C(=O)OC)cc(N2C(=O)CC(NNC(=O)c3ccccc3Br)C2=O)c1 (configuration not stated) | . | . | . | . | 84.9* | .
O=S(=O)(c1cccc2cnccc12)N1CCCNCC1 | . | 7.0 | 93.6 | . | . | 103.3
O=C(O)c1ccccc1C(=O)NCc1ccccc1 | . | . | 102.8 | . | . | 84.0
CC(C)(C)C(=O)NC1CCN(S(=O)(=O)c2cccc(C(F)(F)F)c2)CC1 | 2.7 | -0.5 | 71.7 | 1.2 | . | 23.1*
SMILES | ROCK2 blocker | JNK3 blocker | Her2 expr inh | PKA inh | mHtt clearance | SK-BR-3 tox 24h
O=C1c2cccc3cccc(c23)C(=O)N1c1nncs1 | 4.6 | 5.8 | -28.5* | 3.4 | . | 85.4
COc1ccc(-c2cc3nc(C)c(CCC(=O)N4CCCCC4)c(C)n3n2)c(OC)c1 | -3.3 | -6.0 | 74.4 | 1.5 | . | 72.3
NC(=O)CN1CCN(c2ccccc2F)CC1 | -0.5 | -7.2 | 121.5 | 6.6 | . | .
CC(C)CCN(C)C1CCN(S(=O)(=O)c2cccc(C(F)(F)F)c2)CC1 | 3.5 | -3.9 | 106.2 | 7.2 | . | .
COc1ccc(CCC(=O)Nc2nc3c(s2)CN(C)CC3)cc1OC | 109.1* | -4.4 | 88.6 | -0.9 | . | .
C=CCn1c(SCc2nc3ccccc3c(=O)[nH]2)nnc1-c1cc2cc(Cl)ccc2o1 | 11.4 | -2.3 | 3.3* | 11.3 | . | ?
CCN(CC(=O)NC1CCCCCC1)S(=O)(=O)c1ccccc1 | -0.5 | -2.0 | -28.0* | 6.2 | . | 93.9
Nc1c(S(=O)(=O)c2ccccc2)c2nc3ccccc3nc2n1/N=C/c1cccc(O)c1 | 3.6 | -2.8 | -27.5* | 2.9 | . | 94.1
c1ccc(-n2c(-c3ccncc3)nnc2N2CCOCC2)cc1 | 1.3 | 1.0 | -3.3* | 6.5 | . | .
O=C(CSc1n[nH]c(-c2ccncc2)n1)NCCc1ccccc1 | 6.6 | 4.7 | 98.3 | 19.6 | 2.9 | 79.3
Fc1ccccc1Cn1nnc2c(-n3ccnc3)ncnc21 | 27.2* | 6.2 | 101.2 | 24.1* | . | 87.7
CCNc1nc(NC(C)C)nc(NS(=O)(=O)c2ccc(N)cc2)n1 | . | . | . | . | -53.5 | .
O=C(NCc1ccccc1)c1cc(-c2cccc(O)c2)on1 | 2.0 | -2.1 | 119.9 | 7.8 | . | .
CC1CN=C(N(C(=O)Nc2ccccc2)c2ccc(S(=O)(=O)N3CCOCC3)cc2)S1 (configuration not stated) | -2.6 | 0.6 | 1.3* | 1.2 | . | .
c1cncc(-c2nc(Oc3ccc(-c4nnco4)cc3)c3c4c(sc3n2)CCCC4)c1 | 0.1 | 7.2 | 85.2 | 3.4 | . | .
CCOc1ccc2nc(NC(=O)C3CCCN(S(=O)(=O)c4cccs4)C3)sc2c1 (configuration not stated) | 1.6 | 5.1 | 80.1 | 5.5 | -160.3 | 99.8
O=C1NC2=C(C(=O)c3ccccc32)C(c2ccccc2)N1 (configuration not stated) | 9.1 | 26.9* | 111.0 | 13.7 | . | 89.6
CCCCCCOC(=O)C(C#N)c1nc2ccccc2nc1N1CCCCC1 (configuration not stated) | -1.3 | 6.9 | 92.9 | -2.9 | 6.0 | 97.1
Fc1ccccc1N1CCN(c2ncnc3[nH]ncc23)CC1 | 13.7 | 4.2 | 110.1 | 28.4* | . | .
CC(=NCc1cccnc1)C1=C(O)c2ccccc2C1=O | 5.6 | 37.0* | 100.1 | 5.0 | . | 91.4
O=C(/C=C/c1ccccc1)N1CCN(Cc2nc3ccccc3c(=O)[nH]2)CC1 | . | . | . | . | -21.5 | .
c1ccc2oc(CCc3nc4ccccc4o3)nc2c1 | 5.8 | -0.7 | 130.2 | 13.3 | . | 69.4
Cc1cc2ncn(S(=O)(=O)N3CCCCC3)c2cc1C | 7.2 | 6.3 | 93.3 | 3.0 | . | 90.4
CCOCCCNC(=O)C(NC(=O)CC1NC(=O)NC1=O)c1ccc(Cl)cc1 (configuration not stated) | . | . | 97.7 | 2.6 | 8.3 | 43.9*
